# Assay outcomes as filed in PubChem.
# Shown are actives, neighbours in structure and some others; about 3% of the full set was active somewhere.
# HIF-2a block = HIF-2a inhibition. 786-0 RCC cells HIF-2a reporter, luciferase luminescence, overnight. inhibition, % at 18.8 µM. actives 0.72% (n = 360,000). AID 624352;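 active means inhibition of the luminescence signal of 40% or more relative to plate controls, in a single-dose primary screen at 18.75 µM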
# KKLEB tox = counter-screen for CF NF-kB inhibitors: cytotoxicity; KKLEB CF airway cells viability, ATPlite luminescence, overnight; hits give low values; cells stimulated with P. aeruginosa culture filtrate; activity change (cytotoxicity), % at 5 µM; actives 0.36% (n = 360,000);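 active means corrected activity change at or below -50% at 5 µM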
# Peg3 promoter = reduces Peg3 promoter-driven luciferase expression in HeLa; HeLa PEG-Prom luciferase reporter, luminescence, overnight; inhibition, % at 20 µM; actives 1.7% (n = 360,000); AID 588405;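 active means inhibition of at least 50% at 20 µM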
# CF NFkB inh = cystic fibrosis NF-kB activation inhibition. KKLEB NF-kB-GFP reporter, PAF-induced, GFP fluorescence overnight. actives 0.86% (n = 360,000). AID 588850. inhibition, % at 5 µM;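 active means at least 50% inhibition at 5 µM, scaled per plate between neutral and stimulator controls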;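 further: PAF is a Pseudomonas aeruginosa culture filtrate used as stimulus; plate controls were PAF-stimulated DMSO wells for no effect and unstimulated DMSO wells for full effect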
# ABHD5-PLIN5 inh = blocks binding of human ABHD5 to perilipin-5; Q00G26+Q8WTS1; Split G. princeps luciferase complementation, luminescence, 4 h; inhibition, % at 4 µM; actives 0.78% (n = 360,000); AID 602281;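 active means inhibition above the mean inhibition across every tested compound plus 3 SD, cut at about 22% in these data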;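 further: 0% = DMSO only wells and the 100% control is not disclosed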
# Target sequence (Q00G26 whole entry, looked up): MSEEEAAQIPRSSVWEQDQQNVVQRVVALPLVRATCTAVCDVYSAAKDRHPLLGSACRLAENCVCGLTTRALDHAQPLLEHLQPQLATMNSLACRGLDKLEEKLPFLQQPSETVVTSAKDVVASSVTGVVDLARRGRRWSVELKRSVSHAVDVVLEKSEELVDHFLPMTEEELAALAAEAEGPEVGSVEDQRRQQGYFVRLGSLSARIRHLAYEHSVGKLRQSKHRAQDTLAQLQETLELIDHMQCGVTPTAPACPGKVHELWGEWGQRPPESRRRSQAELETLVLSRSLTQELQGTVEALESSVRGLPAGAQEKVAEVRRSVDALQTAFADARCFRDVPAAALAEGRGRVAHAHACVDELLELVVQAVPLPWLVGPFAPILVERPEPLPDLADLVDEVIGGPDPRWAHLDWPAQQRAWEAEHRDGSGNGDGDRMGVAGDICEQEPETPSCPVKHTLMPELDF
# Target sequence (Q8WTS1 whole entry, looked up): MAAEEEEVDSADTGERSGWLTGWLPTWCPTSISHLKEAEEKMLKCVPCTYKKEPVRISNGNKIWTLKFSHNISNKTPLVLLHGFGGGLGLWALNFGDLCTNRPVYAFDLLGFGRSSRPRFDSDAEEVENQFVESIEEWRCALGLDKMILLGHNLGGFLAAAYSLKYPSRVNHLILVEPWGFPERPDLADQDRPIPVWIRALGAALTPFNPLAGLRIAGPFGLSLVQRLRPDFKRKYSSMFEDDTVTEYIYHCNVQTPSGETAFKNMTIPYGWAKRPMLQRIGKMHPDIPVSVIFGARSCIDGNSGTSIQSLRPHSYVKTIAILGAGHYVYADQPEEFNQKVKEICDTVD
# TRPM1 prom inh = reduces MITF-dependent TRPM1 promoter luciferase signal; actives 0.83% (n = 330,000); SK-MEL-5 TRPM1 promoter luciferase, 24 h; inhibition, % at 12.5 µM;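 active means mean inhibition across replicates of 60% or more, whatever share of single replicates reaches that level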
# CF NFkB inh conf = CF NF-kB inhibition confirmation, single concentration. actives 64% (n = 1,300). inhibition, % at 5 µM. KKLEB CF airway cells, PAF-induced NF-kB-GFP fluorescence, overnight. shares compounds with CF NFkB inh; in the data active means inhibition above about 40%;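 further: stimulus PAF is a Pseudomonas aeruginosa filtrate and not platelet activating factor; plate controls were DMSO wells with stimulus for no effect and unstimulated DMSO wells for full effect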
# Numbers without * were called inactive; i = inactive; x = no result given.
SMILES,HIF-2a block,KKLEB tox,Peg3 promoter,CF NFkB inh,ABHD5-PLIN5 inh,TRPM1 prom inh,CF NFkB inh conf
COC(=O)c1ccc2nc(-c3ccc4c(c3)OCO4)cn2c1,-37,-35,-2,-15,3,17,x
O=C(Nc1nc2ccc(Cl)cc2s1)[C@@H]1CCCN1C(=O)c1cccs1,-130,-21,-108,53*,2,-22,39
CCOC(=O)N1C(=O)[C@](CC)(c2ccccc2)N1C(=O)OCC,30,1,42,56*,4,58,21
C[C@H](O)[C@@H]1CN2CCc3c([nH]c4ccc(-c5ccc6c(c5)OCO6)cc34)[C@@H]2C[C@@H]1N(C)C(=O)Nc1ccc(F)cc1,-8,-40,70*,65*,7,x,52*
Cc1c(NC(=O)Nc2ccc(Cl)cc2)c(=O)n(-c2ccccc2)n1C,-4,-7,9,-5,-2,-4,x
CCCNC(=O)NS(=O)(=O)c1ccc(Cl)cc1,8,8,-2,-6,1,-2,x
CC(=O)c1cccc(NC(=O)Nc2cccnc2)c1,-7,-5,-19,57*,4,-6,77*
COc1ccc(-c2ccc([C@H]3[C@@H]4C=CCC[C@@]4(C)C(=O)N3Cc3ccccc3)c(F)c2)cc1OC,28,-15,10,53*,-1,23,33
CCCCCCCCNc1ncnc2[nH]ncc12,-31,-8,-28,-3,4,-15,x
Nc1ncc(-c2ccccc2)c(-c2ccc(O)cc2O)n1,12,-12,43,51*,6,14,69*
C=C1C[C@H]2[C@@H]3C=C(C)C4=CC(=O)CC[C@]4(C)[C@H]3CC[C@]2(C)[C@@]1(OC(C)=O)C(C)=O,22,4,-4,68*,1,-3,-33
COC(=O)c1c(C)n(-c2ccc(OC)cc2)c2ccc(O)cc12,28,-3,36,58*,-2,x,84*
CCC1=NN(C(=O)c2ccc(C)cc2)C(O)(c2ccc(Br)cc2)C1 (stereo not given),-32,9,-18,0,6,-22,x
CC(=O)N/C(=C/c1ccccc1)c1ccccc1,-26,13,-21,2,0,-4,x
CC(=O)Oc1ccc(N(C(C)=O)S(=O)(=O)c2ccccc2)c2ccccc12,13,0,6,69*,5,x,10
CC(C)CC(NC(=O)CCC(=O)OCC(=O)[C@@]1(O)CCC2[C@@H]3CCC4=CC(=O)C=C[C@]4(C)C3[C@@H](O)C[C@@]21C)C(=O)O (stereo not given in full),24,30,-3,83*,2,-11,19
Cc1nc(N)c(C#N)c(-c2cccnc2)c1-c1ccccc1,29,-5,9,63*,-3,1,68*
CN=c1scc(-c2ccccc2F)n1/N=C(\C)c1cccnc1,-216,-14,-230,-9,-5,-19,x
CCc1nc2ccc(C(=O)NCc3ccc(OC)cc3)cn2c1N(CC)CCN(C)C,-3,-7,-15,-4,3,x,x
CCCNc1cc(=O)n(C)c(=O)n1C,1,-11,9,18,4,6,x
Cc1ccc(C(=O)Nc2cccc(C(F)(F)F)c2)cc1Nc1cnccn1,1,0,-3,51*,4,5,43*
NS(=O)(=O)c1ccc(CCNc2nn3c(-c4cccc(OC(F)(F)F)c4)cnc3s2)cc1,23,-41,102*,53*,-12,x,70*
Fc1cccc(Cl)c1/C=N/Nc1c(Cl)cncc1Cl,-95,-13,-60,53*,0,-20,67*
CCOc1ccccc1Nc1cc(C)nc2ccc(C)cc12,15,-5,21,1,2,13,x
O=C(CNC(=O)c1ccccc1)N/N=C/c1cccs1,-20,11,-5,4,-3,6,x
SMILES,HIF-2a block,KKLEB tox,Peg3 promoter,CF NFkB inh,ABHD5-PLIN5 inh,TRPM1 prom inh,CF NFkB inh conf
CCOC(=O)C1CCCN(C(=O)Cn2cnc3c2c(=O)n(C)c(=O)n3C)C1 (stereo not given),17,-4,12,5,-1,3,x
O=C(COc1coc(CN2CCc3ccccc3C2)cc1=O)Nc1cccc(F)c1,-26,-3,-18,-7,4,-8,x
C=C1C(=O)O[C@@H]2[C@H]1CC[C@H](C)[C@]1(O)CCC(=O)[C@@]21C,-16,-19,46,54*,1,40,78*
CCC(C(=O)OCC(=O)C1(O)CCC2C3CCC4=CC(=O)CCC4(C)C3C(O)CC21C)C(C)C (stereo not given),0,5,29,56*,3,-2,10
Cc1nc(C)c(-c2csc(Nc3ccccn3)n2)s1,-224,6,-161,8,-5,-5,x
COc1ccc(S(=O)(=O)c2c(O)c3ccc(C(=O)Nc4ccccc4Cl)cc3[nH]c2=O)cc1,5,-19,6,76*,1,9,69*
NC(=O)c1nsc(C(=O)N(c2ccccc2)C(C(=O)NCc2ccc(F)cc2)c2ccc(O)cc2)c1N (stereo not given),20,-10,55*,52*,-5,10,74*
Cc1c(Cl)cc(C(C)C)c(O)c1CN1CCOCC1,2,8,-267,-11,2,3,x
COc1ccc(-c2cc3c(=O)n(CC(=O)NCc4ccc(C)cc4)ncn3n2)cc1,5,-15,-1,54*,-1,-13,13
CC1(C)CC(=O)C(C(C2=C(O)CC(C)(C)CC2=O)c2cccc(O)c2)C(=O)C1 (stereo not given),22,0,6,-16,12,20,x
O=C(c1c[nH]c2ccccc12)C(Cl)c1ccccc1 (stereo not given),-30,-33,10,63*,0,13,42*
Cc1ccc(C(=O)Cn2c(=N)n(CCN3CCOCC3)c3ccccc32)cc1,-62,3,-23,-4,8,7,x
CCC(=O)c1ccc(O)c(CC=C(C)C)c1,20,-8,-3,57*,1,2,64*
Cc1ccnc(Nc2nc(-c3sc(C)nc3C)cs2)c1,-396,-17,4,55*,2,12,91*
Cc1cccc(NS(=O)(=O)c2ccc(-n3cccn3)cc2)c1C,11,6,11,-1,-11,15,x
COc1cccc(COC(=O)c2cc(=O)[nH]c3ccc(S(=O)(=O)N4CCOCC4)cc23)c1OC,17,3,-4,-14,10,-5,x
CCN(N=O)c1ccc(C=C2C=Cc3ccccc32)cc1,-212,1,-292,-21,-2,-91,x
